Screening results (PubChem BioAssay)
Only some compounds are listed: those with a hit (about 12% of all), similar ones and a draw of the others.
Sfp PPTase inh: qHTS Assay for Inhibitors of Bacillus subtilis Sfp phosphopantetheinyl transferase (PPTase); 4'-phosphopantetheinyl transferase ffp (Bacillus subtilis), Q9F4F7; Biochemical Sfp PPTase activity, qHTS; Potency, µM, most hits filed as inhibitors; hit rate 3.5% among 310,000; AID 1490, 2009;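 further: the enzyme is Sfp with the accession as filed and its product quenches rhodamine fluorescence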
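After 15 min at room temperature with compound, 15 nM Sfp received 5 uM rhodamine-CoA plus 12.5 uM BHQ-2-ybbR (50 mM Hepes pH 7.6, 10 mM MgCl2). Rate came from the fluorescence difference over 30 min, ex 525/em 598 nm.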
BAZ2B inh: qHTS Assay for Inhibitors of BAZ2B; hit rate 4.4% among 360,000; Potency, µM (series often up to 114 µM), hits mostly inhibitors; Bromodomain adjacent to zinc finger domain protein 2B (Homo sapiens), Q9UIF8; AlphaScreen BAZ2B-H3K14Ac peptide displacement; AID 504333, 2011; further: nearly all actives have a fitted effect of over 60% in size
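AlphaScreen displacement of biotin-H3(5-23)K14Ac peptide (50 nM final) from BAZ2B (50 nM final) in PBS pH 7.4, 0.01% Tween-20; complex preformed 30 min RT, then compounds (top 110 uM) 30 min RT, beads 20 min dark.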
TDP1 inh: qHTS Assay for Inhibitors of Tyrosyl-DNA Phosphodiesterase (TDP1); Tyrosyl-DNA phosphodiesterase 1 (Homo sapiens), Q9NUW8; AID 485290, 2010; Potency, µM (titrated, usually from 130 µM), hits mostly inhibitors; recombinant TDP1, AlphaScreen DNA substrate cleavage; hit rate 0.28% among 350,000; further: nearly all actives have a fitted effect of over 40% in size
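Recombinant E. coli-expressed Tdp1 (1 nM) preincubated with compound 15 min at RT, then 5'-biotin/3'-phosphotyrosine-FITC DNA substrate (15 nM) added for 5 min. AlphaScreen beads (10 ug/ml) added, 10 min RT; tyrosine-FITC cleavage read as signal loss.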
G9a block: qHTS Assay for Inhibitors of Histone Lysine Methyltransferase G9a. G9a H3K9 monomethylation, AlphaScreen, 2 h. Potency, µM (doses to about 102 µM), usual class: inhibitors. hit rate 8.8% among 350,000. AID 504332, 2011; further: nearly all actives have a fitted effect of over 75% in size
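G9a (20 nM) preincubated 15 min RT with compounds, then 500 nM biotinylated H3K9 peptide and 20 uM SAM added; 2 h RT reaction. Monomethyl-H3K9 product detected by AlphaScreen with anti-H3K9me1 antibody, streptavidin donor and anti-rabbit IgG acceptor beads.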
HP1b chromo inh: HTS for Inhibitors of HP1-beta Chromodomain Interactions with Methylated Histone Tails. AlphaScreen HP1-beta / biotin-H3K9me3 peptide binding. hit rate 0.56% among 390,000. Potency, µM (titrated, usually from 114 µM), usual class: inhibitors; further: nearly all actives have a fitted effect of over 70% in size
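Compound inhibition of the preformed complex between 50 nM HP1-beta and 50 nM biotinylated H3K9me3 peptide was read by AlphaScreen. Buffer was PBS pH 7.4 with 0.01% Tween-20. Incubations ran 30 min at room temperature, with 10 ug/mL donor/acceptor beads.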
JMJD2A Tudor inh: qHTS Assay for Inhibitors of JMJD2A-Tudor Domain | Lysine-specific demethylase 4A (Homo sapiens), O75164 | AlphaScreen JMJD2A-Tudor / H3K4me3 peptide binding | Potency, µM (highest dose often 114 µM), most hits filed as inhibitors | hit rate 4.4% among 390,000; further: nearly all actives have a fitted effect of over 50% in size
Target sequence (O75164 whole entry, looked up, the tested form may be a part): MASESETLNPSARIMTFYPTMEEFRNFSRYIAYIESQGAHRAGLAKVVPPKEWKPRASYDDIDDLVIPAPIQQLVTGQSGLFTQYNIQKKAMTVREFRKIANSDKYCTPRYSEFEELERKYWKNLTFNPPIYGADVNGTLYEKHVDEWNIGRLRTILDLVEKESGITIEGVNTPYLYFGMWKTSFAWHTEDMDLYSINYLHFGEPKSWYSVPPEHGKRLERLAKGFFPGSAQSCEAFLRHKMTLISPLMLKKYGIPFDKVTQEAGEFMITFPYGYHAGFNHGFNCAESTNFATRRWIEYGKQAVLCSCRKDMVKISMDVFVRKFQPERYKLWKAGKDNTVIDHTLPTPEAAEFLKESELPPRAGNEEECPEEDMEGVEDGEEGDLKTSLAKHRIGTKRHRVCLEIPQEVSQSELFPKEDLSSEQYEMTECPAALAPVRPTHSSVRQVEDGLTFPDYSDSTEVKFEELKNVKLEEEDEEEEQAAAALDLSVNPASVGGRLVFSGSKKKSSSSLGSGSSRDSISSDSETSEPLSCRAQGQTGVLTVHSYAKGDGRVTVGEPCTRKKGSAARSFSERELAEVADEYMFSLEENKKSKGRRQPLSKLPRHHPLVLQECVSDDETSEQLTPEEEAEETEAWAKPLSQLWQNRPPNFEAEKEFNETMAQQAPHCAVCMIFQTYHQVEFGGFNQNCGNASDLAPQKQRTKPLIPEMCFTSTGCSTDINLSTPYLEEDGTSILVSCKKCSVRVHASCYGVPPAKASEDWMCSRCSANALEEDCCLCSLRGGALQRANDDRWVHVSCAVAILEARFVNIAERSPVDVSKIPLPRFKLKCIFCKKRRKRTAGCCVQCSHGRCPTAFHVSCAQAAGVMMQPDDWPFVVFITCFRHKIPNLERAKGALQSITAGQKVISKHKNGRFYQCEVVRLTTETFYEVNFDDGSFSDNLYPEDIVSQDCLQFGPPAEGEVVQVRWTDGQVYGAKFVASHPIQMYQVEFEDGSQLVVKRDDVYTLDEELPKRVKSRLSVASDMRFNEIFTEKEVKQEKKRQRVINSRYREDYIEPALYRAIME
Large screens that a line does not name were inactive; ! = not confirmed by another sample. The call rests on the fitted dose curve; in most records, active means well fitted curve in the direction sought with a large enough effect; inconclusive means small, poorly fitted or top-dose-only effect, or another doubt; inactive means no such curve, though single readings can be large; an effect the other way counts as inactive or inconclusive.

O=C(Nc1ccc(Cl)cc1C(F)(F)F)c1cc(S(=O)(=O)NCc2ccccc2)ccc1F	none (no result: Sfp PPTase inh)
Cc1cccc(CN(CC(=O)N/N=C/c2ccco2)S(=O)(=O)c2ccc(Cl)cc2)c1	BAZ2B inh 50µM, G9a block inconclusive, HP1b chromo inh inconclusive, JMJD2A Tudor inh 79µM
CCCCCc1cc(=O)oc2c(C(CCN3CCCC3)c3ccc4c(c3)OCO4)c(OC)cc(OC)c12 (stereo not given)	Sfp PPTase inh 39.8µM, JMJD2A Tudor inh 50.1µM (no result: BAZ2B inh, G9a block)
Cc1c(C(=O)NCc2cccnc2)sc2nc(-c3ccc(F)cc3)cn12	G9a block 45µM
Cc1c(NS(=O)(=O)c2cccc(C(=O)NCc3ccc(Cl)cc3)c2)c(=O)n(-c2ccccc2)n1C	none
CCCn1c2ccccc2c2nnc(SCC(=O)Nc3cccc(C(C)=O)c3)nc21	none (no result: Sfp PPTase inh)
O=c1c2ccccc2nc(N/N=C/c2c(O)ccc3ccccc23)n1O	Sfp PPTase inh 39.8µM, BAZ2B inh 28.2µM, G9a block inconclusive, JMJD2A Tudor inh 50.1µM
O=S(=O)(CCc1ccncc1)Cc1ccc2c3c(cccc13)CC2	G9a block 50.1µM (no result: TDP1 inh)
Cc1ccc(CCNC(=O)CCc2cn(Cc3ccccc3C)c3ccccc23)cc1	none (no result: Sfp PPTase inh)
CCOC(=O)C1CCN(C(=O)c2c(C)nn(-c3ccc(F)cc3)c2-n2cccc2)CC1	G9a block inconclusive (no result: Sfp PPTase inh)
CCCSc1nc(C)c(-c2csc(C(C#N)=C3CCCC3)n2)cc1C#N	Sfp PPTase inh 70.8µM, BAZ2B inh 20µM, G9a block inconclusive, JMJD2A Tudor inh 50.1µM
COc1ccccc1CNC(=O)c1ccc(N2CCCC2)c(NC(=O)NCc2ccc(C)cc2)c1	none (no result: Sfp PPTase inh)
COc1cccc(OC)c1OCCNCCO	none
CCOc1ccccc1C(=O)NCC(=O)OCCOc1cccc(Cl)c1	none (no result: G9a block)
COc1cc(NS(=O)(=O)c2ccc(NS(=O)(=O)c3ccc(NC(C)=O)cc3)cc2)nc(OC)n1	none (no result: TDP1 inh)
COc1ccc2[nH]c3c(c2c1)CCNC3c1ccc([N+](=O)[O-])o1 (stereo not given)	Sfp PPTase inh 50µM, BAZ2B inh inconclusive, G9a block 32µM, JMJD2A Tudor inh 50µM (no result: TDP1 inh)
CC1(C)O[C@H]2[C@@H](O1)[C@@H](C(=O)Nc1ccccc1O)O[C@@H]1OC(C)(C)O[C@@H]12	G9a block 1µM (no result: Sfp PPTase inh)
COc1ccc(C2CC(c3ccccc3)Oc3cc(OC)ccc32)cc1 (stereo not given)	Sfp PPTase inh inconclusive, HP1b chromo inh inconclusive, JMJD2A Tudor inh 40µM (no result: BAZ2B inh, G9a block)
O=C(CCN1C(=O)CSc2ccccc21)Nc1ccc(OC(F)(F)F)cc1	none (no result: Sfp PPTase inh)
c1ccc(-c2ccccc2OCCN2CCOCC2)cc1	BAZ2B inh 79µM, G9a block 10µM, HP1b chromo inh 20µM, JMJD2A Tudor inh 14µM
CCOC(=O)C1CCN(S(=O)(=O)c2cc(C(=O)N3CCCCC3)ccc2OC)CC1	none
FC(F)(F)c1cccc(NC(=S)N(CCCN2CCCC2)Cc2cccn2Cc2ccc(Cl)cc2)c1	Sfp PPTase inh 56µM, G9a block 45µM, JMJD2A Tudor inh inconclusive
CCN(c1ccccc1)S(=O)(=O)c1ccc(NN)nc1	none (no result: Sfp PPTase inh)
CN(C)CCCOc1ccc(Cl)cc1Br	BAZ2B inh 45µM, HP1b chromo inh inconclusive, JMJD2A Tudor inh 1µM
COc1ccc(NC(=O)Nc2cccs2)cn1	Sfp PPTase inh 56µM, G9a block 35µM (no result: TDP1 inh)
COc1cccc(CNC(=O)c2ccc(NC(=O)CC3SC(N4CCCC4)=NC3=O)cc2)c1 (stereo not given)	none (no result: Sfp PPTase inh)
O=c1cc(-c2ccc(O)cc2)oc2c([C@@H]3O[C@H](CO)[C@@H](O)[C@H](O)[C@H]3O)c(O)c([C@@H]3O[C@H](CO)[C@@H](O)[C@H](O)[C@H]3O)c(O)c12	G9a block inconclusive
Cc1ccsc1C1NC(=O)c2c(sc3c2CCCC3)N1 (stereo not given)	Sfp PPTase inh 45µM, G9a block inconclusive, JMJD2A Tudor inh inconclusive
C=CCc1ccccc1OCC(O)CN1CCN(Cc2ccc3c(c2)OCO3)CC1 (stereo not given)	BAZ2B inh 56µM, G9a block 45µM!
O=C(NC1CC1)c1cc(OCC(F)(F)F)ccc1OCC(F)(F)F	none
COc1ccc(-c2sc(Nc3ccc(F)c(F)c3F)nc2CCC(=O)NN)cc1	JMJD2A Tudor inh 56µM
